Results as given in PubChem BioAssay (NCI).
This is part of a sample that, as a whole, favours compounds with a hit. Of some 83,000 tested, about 20% had one in any assay.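 Note: values are percent growth. 100 is the growth of untreated cells, values between 100 and 0 indicate rising inhibition; between -100 and 0 indicates cell death.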 Values without a mark were called inactive. Activity calls are given as the source filed them. Rule for the calls: active = growth percent below 10; inactive = the rest.

Columns and labels:
Test in all cases: NCI-60 one-dose screen, 48 h (100 = growth as untreated, 0 = no growth, -100 = all killed)
NCI-H23 lung = settings: 10 µM unless noted
NCI-H226 lung = settings: 10 µM unless noted
NCI-H322M lung = settings: 10 µM unless noted
HOP-62 NSCLC = settings: 10 µM unless noted
NCI-H460 lung = settings: 10 µM unless noted
HOP-92 NSCLC = settings: 10 µM unless noted
NCI-H522 lung = settings: 10 µM unless noted
A549/ATCC NSCLC = settings: 10 µM unless noted
786-0 renal = settings: 10 µM unless noted
COLO 205 colon = settings: 10 µM unless noted
DU-145 prostate = settings: 10 µM unless noted
K-562 leukemia = settings: 10 µM unless noted
MALME-3M melanoma = settings: 10 µM unless noted
MDA-MB-231 breast = settings: 10 µM unless noted
RXF 393 renal = settings: 10 µM unless noted
SF-268 CNS = settings: 10 µM unless noted
SF-295 CNS = settings: 10 µM unless noted
SF-539 CNS = settings: 10 µM unless noted
UACC-257 melanoma = settings: 10 µM

SMILES | growth (NCI-H23 lung) [%] | growth (NCI-H226 lung) [%] | growth (NCI-H322M lung) [%] | growth (HOP-62 NSCLC) [%] | growth (NCI-H460 lung) [%] | growth (HOP-92 NSCLC) | growth (NCI-H522 lung) | growth (A549/ATCC NSCLC) [%] | growth (786-0 renal) [%] | growth (COLO 205 colon) | growth (DU-145 prostate) [%] | growth (K-562 leukemia) | growth (MALME-3M melanoma) | growth (MDA-MB-231 breast) | growth (RXF 393 renal) | growth (SF-268 CNS) [%] | growth (SF-295 CNS) [%] | growth (SF-539 CNS) [%] | growth (UACC-257 melanoma) [%]
O=C(NCCCNc1cc(-c2cn(-c3ccccc3)nc2-c2cccc(O)c2)ccn1)Nc1cc(C(F)(F)F)cc(C(F)(F)F)c1 | 83.2 | 79.6 | 90.3 | 78.2 | 61.3 | 52% | 89.5% | 67.1 | 63.2 | 80.4% | 95.8 | 50.7% | 67% | 66.8% | 8.69% (active) | 60.6 | 45.3 | 74.9 | 82.3
COc1ccc(N)cc1C(=O)Nc1cccc(-c2cc(=O)c3c(OC)c(OC)c(OC)cc3o2)c1 | 63.7 | 61.7 | 72.5 | 69.6 | 61.5 | 8.78% (active) | 60.5% | 69.3 | 53.8 | 84.7% | 59.1 | 46.6% | 89.4% | 60.2% | 50.4% | 68.3 | 63.8 | 64.4 | 98.9
O=C(CSc1nnc(-c2ccc(Cl)cc2)n1-c1ccccc1)Nc1ccc(F)cc1 | 82.3 | 96.1 | 80.3 | 75.2 | 40.8 | 99.2% | 71.8% | 57.3 | 68.1 | 96.6% | 93 | 92.4% | 80.1% | 49.4% | 82.9% | 79.7 | 65.5 | 60 | 98.8
O=C1CC2(CCOCC2)Oc2ncccc21 | 72.5 | 103 | 103 | 101 | 106 | 94.6% | -49.2% (active) | 102 | 47.7 | -13.7% (active) | 97.7 | 4.49% (active) | -31.6% (active) | 8.5% (active) | 92.8% | 65.2 | 109 | 27.7 | 79.2
Cc1ccc(-n2cc(/C=C/C(=O)c3ccc(S(C)(=O)=O)cc3)c(-c3ccc(S(C)(=O)=O)cc3)n2)cc1 | 87.4 | 100 | 94.6 | 89.2 | 100 | 115% | 74.2% | 103 | 103 | 114% | 104 | 27% | 50.3% | 86.5% | 97.9% | 104 | 97.2 | 88.8 | 100
CNC(=O)c1cc(N2CCc3cc(NC(=O)Nc4ccc(Cl)c(Cl)c4)ccc32)ccn1 | 95.9 | 95.9 | 98.6 | 87 | 82.5 | 88.9% | 68.5% | 76.3 | 67.2 | 77.3% | 97.1 | 78.2% | 68.3% | 90.9% | -2.71% (active) | 104 | 71.9 | 55.7 | 79.8
Cn1c(SC(C(=O)Nc2ccc(F)cc2)c2ccccc2)nc2ccccc2c1=O (configuration not stated) | 103 | 102 | 111 | 99.6 | 112 | 86.9% | 93.1% | 99.1 | 102 | 119% | 112 | 103% | 88% | 99.4% | 117% | 106 | 98.2 | 96.1 | 95.6
CCN(CC)c1ccc2cc(C(=O)NCCOCCOCCOCCn3cc(CCC(=O)Nc4ccc(C(=O)c5ccc(NC(=O)OC(C)(C)C)cc5)cc4)nn3)c(=O)oc2c1 | 61.7 | 20.3 | 74.5 | 53.5 | 78.9 | 85.7% | 28.4% | 73.1 | 73.2 | 38.2% | 61.8 | 38.3% | 83.9% | 53.7% | 69.8% | 65 | 43.3 | 79.5 | 63.1
